This is one part of a sample in which hits are shown more often than they occur.
BL2 CD40 inh – CD40 pathway inhibition in BL2 cells. BL2 NF-kB luciferase reporter, CD40L-induced, 4 h. inhibition, % at 10 µM. 83,000 tested, 0.94% active. AID 1053188;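 active = mean inhibition of at least 50% with a set share of replicates also reaching that level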
Hits are given with their value; i = inactive; ! = not active in a repeat; [ ] = another dose, or the depositor's remark.

SMILES | BL2 CD40 inh
COc1ccc(C(=O)/C=C/C(=O)N(CC(=O)NC2CCCCC2)Cc2ccccc2)c(O)c1 | 104.7
COc1cccc(NC(=O)Nc2ccc3c(c2)C(=O)N(C)C[C@@H](OC)[C@@H](C)CN(CC2CC2)[C@H](C)CO3)c1 | i
Cc1ccc(-n2ccnc(SCC(=O)NC3CCCC3)c2=O)cc1Cl | i
O=C(Nc1ccc(C(F)(F)F)cc1)Nc1ccc2c(c1)[C@H]1C[C@H](CC(=O)N3CCc4ccccc4C3)O[C@@H](CO)[C@H]1O2 | i
O=C(CCN1C(=O)c2ccccc2S1(=O)=O)Nc1ccc2c(c1)OCCO2 | i
C[C@@H]1CN([C@H](C)CO)C(=O)c2cc(NC(=O)Nc3ccc(F)cc3)ccc2O[C@@H](C)CCCCO[C@H]1CN(C)Cc1ccccc1 | i
CC=Cc1ccc2n(c1=O)C[C@@H]1[C@@H](CO)[C@H](C(=O)N3CCc4ccccc4C3)[C@H]2N1Cc1cocn1 (mixture of isomers) | i
CNC[C@@H]1Oc2ccccc2CC(=O)N(C)C[C@@H]1C | i
COc1ccc2cc(-c3cc(C(=O)O)c4ccccc4n3)ccc2c1 | 83
CNC(=O)c1cc2c(s1)CCCCCC2 | i
CO[C@@H]1CN(C)C(=O)c2ccc(NC(=O)NC3CCCCC3)cc2OC[C@@H](C)N(CCc2ccccc2)C[C@H]1C | i
COc1ccc(NC(=O)N2C[C@H]3[C@@H](c4ccccc42)[C@H](CO)N3C(=O)C2CCCCC2)cc1 | i
C[C@@H]1CN([C@@H](C)CO)C(=O)Cc2cc(NS(=O)(=O)c3ccc(Cl)cc3)ccc2O[C@H]1CN(C)Cc1ccc(Cl)c(Cl)c1 | 64.8
O=C(N[C@H]1CC[C@H](CCNC(=O)C2CCCC2)O[C@@H]1CO)c1ccccn1 | i
CCS(=O)(=O)N1CC2(C1)[C@H](c1ccccc1)[C@H](CO)N2C(=O)c1ccccc1 | i
COc1cccc(NC(=O)N(C)C[C@H]2Oc3ncc(/C=C/c4ccccc4)cc3C(=O)N([C@H](C)CO)C[C@@H]2C)c1 | i
C[C@H]1CN([C@@H](C)CO)C(=O)c2c(c3ccccc3n2C)-c2ccccc2CO[C@@H]1CN(C)C(=O)Nc1ccccc1 | i
O=C(NCCc1ccccc1)c1noc2c1CCc1ccccc1-2 | i
O=C(Nc1nnc(C2CCCCC2)s1)C1CC(=O)N(c2ccccc2)C1 (centres undefined) | i
COC(=O)c1ccccc1NC(=O)c1noc2c1CCCC2 | i
CC(=O)N1[C@@H]2c3ccc(C4=CCCCC4)c(=O)n3C[C@H]1[C@H](CO)[C@H]2C(=O)NC1CCC1 | i
CCCSc1ncnc2sc(C)c(C)c12 | i
O=C(/C=C/c1cccs1)c1ccc(N2CCOCC2)cc1 | 54
COc1ccc(S(=O)(=O)Nc2ccc3c(c2)C(=O)N([C@@H](C)CO)C[C@H](C)[C@@H](CN(C)Cc2ccc(C(F)(F)F)cc2)OCCCC[C@@H](C)O3)cc1 | 76[25 µM]
CC(C)Sc1nc2ccccc2c(=O)[nH]1 | i
SMILES | BL2 CD40 inh
COc1ccc(NC(=O)N(C)C[C@H]2OCCCC[C@H](C)Oc3ccc(NC(=O)c4ccncc4)cc3C(=O)N([C@@H](C)CO)C[C@@H]2C)cc1 | i
C[C@H]1CN([C@@H](C)CO)C(=O)Cc2cc(NS(=O)(=O)c3cccs3)ccc2O[C@@H]1CN(C)Cc1ccc(Cl)c(Cl)c1 | 56.9
O=[N+]([O-])c1ccc(O)c(Nc2ncnc3ccccc23)c1 | i
O=C(Nc1ccc(F)cc1)N1CC(=O)N2[C@H](C1)[C@H](c1ccc(C3=CCCC3)cc1)[C@@H]2CO | i
C(=Cc1c[nH]c2ccccc12)c1nccc2ccccc12 | 62
COc1ccc2c3c([nH]c2c1)[C@H](CO)N(C(=O)c1ccc(F)cc1)CC31CCN(S(=O)(=O)c2cccs2)CC1 | i
COc1ccccc1C(=O)Nc1ccc2c(c1)C(=O)N(C)[C@H]1CC[C@H](CC(=O)Nc3cccc(C(C)C)c3)O[C@@H]1CO2 | 57[25 µM]
CCOc1ccc(-n2ccnc(SCC(=O)NCCc3ccccc3)c2=O)cc1 | i
CO[C@H]1CN(C)C(=O)c2cc(NC(C)=O)ccc2OC[C@H](C)N(Cc2ccncc2)C[C@@H]1C | i
COCC(=O)Nc1ccc2c(c1)OC[C@@H](C)N(CCc1ccccc1)C[C@@H](C)[C@H](OC)CN(C)C2=O | i
CC(=O)c1cc(-c2ccccc2)n(CC(=O)NCc2cccs2)c1C | 53.7
CCOC(=O)c1c(-c2ccc(C)o2)csc1NC(=O)CN1CCOCC1 | i
c1ccc(-n2nnc3c(N4CCOCC4)ncnc32)cc1 | 68.1
CCNC(=O)C[C@H]1CC[C@H]2[C@H](COc3ccc(NC(=O)c4cccc(OC)c4)cc3C(=O)N2C)O1 | i
Cc1nc(-c2ccc(F)cc2)c(CC(=O)N(C)CC(=O)Nc2cccc(F)c2)s1 | 54.0
Cc1noc(C)c1NC(=O)N(C)C[C@@H]1Oc2cc(C#CCN(C)C)ccc2S(=O)(=O)N([C@@H](C)CO)C[C@H]1C | i
O=C1c2ccccc2CCC1CNCCc1ccc(O)cc1 (centres undefined) | 91.0[25 µM]
CS(=O)(=O)Nc1ccc2c(c1)[C@@H]1C[C@@H](CC(=O)NCc3ccncc3)O[C@@H](CO)[C@@H]1O2 | i
COc1ccccc1S(=O)(=O)N[C@H]1CC[C@@H](CCn2cc(C3CCCC3)nn2)O[C@@H]1CO | i
CNC[C@@H]1Oc2cc(C#Cc3ccccc3OC)ccc2S(=O)(=O)N([C@@H](C)CO)C[C@H]1C | i
CC(C)[C@@H]1CCc2cnnn2COC[C@@H](Cc2ccccc2)NC1=O | i
COc1ccc(-c2ccc3c(c2)[C@@H]2[C@@H](CCN2C(=O)C2CC2)[C@@H](CO)N3C)cc1 | i
COc1ccc(NC(=O)N(C)C[C@H]2OCc3ccccc3-c3c(n(C)c4ccccc34)C(=O)N([C@@H](C)CO)C[C@H]2C)cc1 | i
O=C(O)CCN1C(=O)/C(=C\c2ccncc2)SC1=S | i
C[C@@H]1CN([C@H](C)CO)C(=O)c2cc(C#CC3(O)CCCC3)cnc2O[C@H]1CN(C)S(=O)(=O)c1ccccc1 | i
SMILES | BL2 CD40 inh
CCc1csc(N2[C@H](C#N)[C@H](c3ccc(C#Cc4ccc(F)cc4)cc3)[C@H]2CO)n1 | 77[25 µM]
NCCOc1ccc(C23CC4CC(CC(C4)C2)C3)cc1 | 104
O=C(Nc1nc2ccc(F)cc2s1)C1CC(=O)N(c2ccc3c(c2)OCCO3)C1 (centres undefined) | i
C[C@H](NC(=O)N(C)C[C@@H]1OCc2ccccc2-c2c(n(C)c3ccccc23)C(=O)N([C@H](C)CO)C[C@@H]1C)c1ccccc1 | i
O=C(CN1CCC(C(=O)c2ccc3c(c2)OCCO3)CC1)NC1CCCC1 | i
C[C@H](CO)N1C[C@H](C)[C@H](CN(C)Cc2ccc(C(=O)Nc3ccccc3N)cc2)Oc2c(NS(=O)(=O)c3ccc(Cl)cc3)cccc2C1=O | i
COc1ccc(CN2CC3(CCN(C(=O)Cc4ccncc4)CC3)c3c([nH]c4cc(OC)ccc34)[C@@H]2CO)cc1 | i
O=C(Cc1ccncc1)Nc1ccc2c(c1)[C@H]1C[C@H](CC(=O)N3CCc4ccccc4C3)O[C@@H](CO)[C@H]1O2 | i
Cc1cc(=O)n(CC(=O)O)c2ccccc12 | i
C[C@@H]1CN([C@H](C)CO)S(=O)(=O)c2ccc(-c3cncnc3)cc2O[C@H]1CN(C)Cc1ccncc1 | i
COc1ccc2c3c(n(C)c2c1)[C@H](CO)N(C(=O)Nc1ccc(F)cc1)CC31CN(C(=O)Cc2ccncc2)C1 | i
COc1ccc2c3c(n(C)c2c1)[C@H](CO)N(C(=O)C1CCCC1)CC31CN(C(=O)CC2CC2)C1 | i
CC(=O)Nc1ccc([N+](=O)[O-])cn1 | i
Cc1ccc(S(=O)(=O)Nc2ccc3c(c2)C(=O)N(C)[C@@H]2CC[C@H](CC(=O)NCCc4ccncc4)O[C@H]2CO3)cc1 | i
O=C(Nc1ccc2c(c1)[C@@H]1C[C@@H](CC(=O)N3CCc4ccccc4C3)O[C@@H](CO)[C@@H]1O2)C1CCOCC1 | i
